TGFb SMAD3 inh: blocks TGF-b signaling; HepG2 CAGA-GFP TGF-b/SMAD3 reporter, GFP fluorescence, 18 h; TGF-beta stimulated, 500 pg/mL final; Potency, µM (doses to about 46.1 µM), for the others: at the top dose activity, negative = inhibition, most hits filed as inhibitors; 410,000 tested, 1.2% active; further: on the % scale 0 is the no-effect control and ±100 the full control effect; nearly all actives have a fitted effect of over 65% in size
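HEPG2 CAGA-GFP cells (1000/well, DMEM with 1% FBS) were pre-incubated 2 h at 37 degrees C, given compound by pin tool, then stimulated with TGF-beta at 500 pg/mL final for 18 h before per-cell GFP fluorescence imaging.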
RORgamma inh: ROR gamma (mouse) transcription inhibition | P51450 | Drosophila S2 Gal4-RORgamma UAS-luciferase reporter, 20 h | Potency, µM (series often up to 53.6 µM), for the others: top-dose activity change, negative = inhibition, hits mostly inhibitors | 310,000 tested, 5.4% active | AID 2551; further: on the % scale 0 is the no-effect control and ±100 the full control effect; nearly all actives have a fitted effect of over 60% in size
Target sequence (P51450 whole entry, looked up, the tested form may be a part): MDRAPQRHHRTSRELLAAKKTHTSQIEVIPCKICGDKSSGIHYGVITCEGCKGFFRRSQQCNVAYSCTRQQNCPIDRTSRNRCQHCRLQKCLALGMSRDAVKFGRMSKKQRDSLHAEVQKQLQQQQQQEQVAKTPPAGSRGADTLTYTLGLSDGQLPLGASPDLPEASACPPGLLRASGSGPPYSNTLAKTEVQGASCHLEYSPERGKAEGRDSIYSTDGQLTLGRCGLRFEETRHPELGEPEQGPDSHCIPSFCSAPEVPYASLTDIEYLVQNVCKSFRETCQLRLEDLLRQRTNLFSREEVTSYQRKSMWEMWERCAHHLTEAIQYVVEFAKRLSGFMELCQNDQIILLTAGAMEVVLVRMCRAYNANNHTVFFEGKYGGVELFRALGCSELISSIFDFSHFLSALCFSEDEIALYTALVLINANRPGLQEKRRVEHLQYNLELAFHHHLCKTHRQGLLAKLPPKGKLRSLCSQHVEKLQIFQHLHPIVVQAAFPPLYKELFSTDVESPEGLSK
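Compounds are pin-transferred onto Drosophila Schneider cells expressing a copper-inducible Gal4–ROR gamma transactivation domain fusion. After 1 hr, copper sulfate is added to 700 uM final; luciferase is read 20 hr later.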
Gal4-VP16 FLuc: inhibits Gal4-VP16 luciferase reporter, ROR gamma counter-screen; Drosophila S2 Gal4-VP16 UAS-luciferase, luminescence, 20 h; 310,000 tested, 3.5% active; Potency, µM (top dose mostly 53.6 µM), for the others: at the highest dose activity, negative = inhibition, most hits filed as inhibitors;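 further: Gal4-VP16 expression switched on by copper sulfate through the metallothionein promoter; on the % scale 0 is the no-effect control and ±100 the full control effect; nearly all actives have a fitted effect of over 50% in size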
ATXN2 expr inh: reduces ATXN2 reporter expression in HEK-293 cells; HEK-293 ATXN2-luciferase reporter, luminescence, 24 h; Potency, µM (doses to about 57 µM), without a hit: at the highest dose activity change, negative = inhibition, usual class: inhibitors; 360,000 tested, 0.72% active; AID 1745845; further: on the % scale 0 is the no-effect control and ±100 the full control effect; nearly all actives have a fitted effect of over 55% in size
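qHTS (up to 57 uM final) was run with 24 h compound exposure of reporter cells at 37 °C. Each well was multiplexed: SteadyGlo luminescence measured ATXN2-luciferase expression after a fluorogenic Gly-Phe-AFC viability readout (25 uM final).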
HepG2 tox: counter-screen for TGF-b inhibitors: cytotoxicity in HepG2 cells. HepG2 CAGA-GFP viability, ATP luminescence, 18 h. 410,000 tested, 0.76% active. AID 588856. Potency, µM (series often up to 46.1 µM), for the others: at the top dose activity change, negative = cytotoxicity, most hits filed as cytotoxic
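CellTiter-Glo luminescence gave cytotoxicity after 18 hours at 37 degrees C. The cells were HepG2 CAGA-GFP in 1% FBS DMEM, stimulated with 500 pg/mL TGF-beta after compound addition. %Activity was normalised to no-cell wells (complete cell-killing) and DMSO (no toxicity), and curves were fitted and classified.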
ATXN viability: cell viability loss in ATXN counter-screen. 400,000 tested, 0.49% active. S2 cells (HEK-293 line with an ATXN2-luciferase reporter) viability, CellTiter-Fluor protease fluorescence, 24 h. Potency, µM (series often up to 56.7 µM), most hits filed as cytotoxic; further: nearly all actives have a fitted effect of over 40% in size
The depositor's hits bear a star; i = inactive; ? = inconclusive; . = not tested or not shown; [ ] = another dose, or the depositor's remark. Sampled rows, rich in hits. Any-hit rate of the full collection: about 6.3%. The call rests on the fitted dose curve; in most records, active means well fitted curve in the direction sought with a large enough effect; inconclusive means small, poorly fitted or top-dose-only effect, or another doubt; inactive means no such curve, though single readings can be large; an effect the other way counts as inactive or inconclusive. Potency means the concentration at half of the fitted maximal effect.

SMILES | TGFb SMAD3 inh | RORgamma inh | Gal4-VP16 FLuc | ATXN2 expr inh | HepG2 tox | ATXN viability
CCC1CN2CCC1CC2C(O)c1ccnc2ccccc12 (stereo not drawn) | . | 6.1% | -6.2% | . | . | .
Oc1ccc(Cl)c(Cl)c1 | 2.6% | 32.7% | -4.5% | 5.2% | 6.4% | i
Cc1oc(-c2ccccc2Cl)nc1CN1C(=O)CN=C(c2ccccc2)c2ccccc21 | 15.8µM* | 37.0% | 7.5% | -19.4% | -12.4% | ?
C[C@H]1CCCC=CC2C[C@H](O)C[C@@H]2[C@H](O)C=CC(=O)O1 (stereo partly drawn) | 0.126µM* | . | . | ? | -43.1% | .
CC/C(=C\C=C\[C@@H]1C=C[C@@H]2CCC[C@H]2[C@@H]1C(=O)c1ccc[nH]1)[C@@H]1O[C@@H]([C@@H](C)C(=O)O)CC[C@@H]1C | 11.2µM* | ? | 10µM* | ? | 15.8µM* | ?
CC(C)c1ccc2c(c1)C(N1CCNCC1)Cc1ccc(F)cc1S2 (stereo not drawn) | 17.8µM* | . | . | ? | -91.2% | ?
COc1cc(OC)cc(C(=O)NC(=S)N2C[C@H]3C[C@H](C2)c2cccc(=O)n2C3)c1 | 1.1% | 11.2µM* | -7.4% | -6.6% | -0.8% | i
O=C(Cn1c(=O)oc2cc(Cl)ccc21)Nc1cccc(C(F)(F)F)c1 | ? | . | . | . | -38.8% | .
CN1CCN=C(c2ccccc2)c2cc(Cl)ccc21 | . | . | . | . | . | i
COC(=O)[C@]12OC[C@]34C([C@@H](O)[C@@H]1O)[C@]1(C)CC(=O)C(O)=C(C)[C@@H]1C[C@H]3OC(=O)[C@H](O)[C@@H]24 (stereo partly drawn) | ? | 0.562µM* | 0.224µM* | ? | -7.1% | ?
S=C1CN=C(c2ccccc2Cl)c2cc(Cl)ccc2N1 | -10.0% | 7.94µM* | 7.08µM* | -10.8% | -23.8% | ?
Cc1ccc(NC(=S)NC2CC3CCC(C2)N3Cc2ccco2)cc1C (stereo not drawn) | ? | 14.1µM* | -18.8% | -9.7% | -29.3% | ?
O=[N+]([O-])c1ccc(NCc2ccc(Cl)cc2)c2ccncc12 | -1.0% | -21.3% | 11.2µM* | -10.1% | 3.2% | ?
CCCC[N+]1(C)[C@H]2CC(OC(=O)[C@H](CO)c3ccccc3)C[C@H]1[C@H]1O[C@H]12 (stereo partly drawn) | . | . | . | 3.8% | . | .
CCN(CCNc1ccc([N+](=O)[O-])c2cccnc12)S(=O)(=O)c1ccccc1 | -17.6% | 12.2% | -6.3% | 4.1% | -5.5% | i
O=C(CBr)Nc1ccc(Cl)cc1C(=O)c1ccccc1F | . | . | . | -7.2% | . | i
CCc1ccc(-n2nc(C)c3c(C(=O)NCCc4ccc(OC)c(OC)c4)cc(C)nc32)cc1 | -7.8% | . | . | -31.0% | -18.1% | ?
Cc1nc2ccccc2c(=O)n1-c1nccs1 | 17.6% | . | . | 28.3% | 22.3% | i
S=C=Nc1ccccn1 | ? | 5.01µM* | ? | 24.3% | -2.2% | i
CCCCCC[C@H]1C(=O)O[C@H](C)[C@H](NC(=O)c2cccc(NC=O)c2O)C(=O)O[C@@H](C)[C@@H]1OC(=O)CC(C)C | . | ? | 2.0% | ? | . | .
CN1C2CCC1/C(=C/c1ccccn1)C(=O)/C2=C\c1ccccn1 | 2.82µM* | 2.82µM* | 2.51µM* | ? | 10µM* | ?
CSc1ccccc1C(=O)C1CCCN(Cc2cccc(C)n2)C1 (stereo not drawn) | ? | 4.47µM* | 20µM* | ? | -36.0% | i
Cc1c(NS(=O)(=O)c2ccccc2)ccc([N+](=O)[O-])c1Cl | 11.2µM* | . | . | ? | -24.6% | ?
CN[C@H]1C[C@H]2O[C@@](C)([C@H]1OC)n1c3ccccc3c3c4c(c5c6ccccc6n2c5c31)C(=O)NC4 | . | ? | 6.31µM* | . | . | .
O=C1C(Cl)=C(Cl)C(=O)C(Cl)=C1Cl | . | 4.47µM* | ? | . | . | .
SMILES | TGFb SMAD3 inh | RORgamma inh | Gal4-VP16 FLuc | ATXN2 expr inh | HepG2 tox | ATXN viability
COc1ccc(/C=C/c2cc(O)cc(O)c2)cc1 | . | 1.41µM* | 3.55µM* | . | . | .
COc1ccccc1-c1n[nH]c(=S)n1Cc1ccco1 | . | ? | -3.0% | . | . | .
COc1ccc2cc1Oc1ccc(cc1)C[C@H]1c3cc(c(OC)cc3CCN1C)Oc1c(OC)c(OC)cc3c1[C@H](C2)N(C)CC3 | ? | ? | ? | ? | -60.2% | 25.1µM*
COc1cc(C(=O)NC(=S)N2C[C@H]3C[C@H](C2)c2cccc(=O)n2C3)cc(OC)c1OC | -0.3% | -42.1% | -4.9% | 5.8% | -5.6% | i
CCOC(=O)c1cc(C)sc1/N=C/C1C(=O)NC(=S)NC1=O | 14.0% | 15.8µM* | 3.6% | 7.7% | 10.2% | i
Cc1ccc(NP(=O)(Oc2ccccc2F)Oc2ccccc2F)cc1 | ? | 29.8% | -3.2% | -30.2% | -26.9% | ?
CCc1ccc(CNCCc2ccc(F)cc2)cc1 | 14.5% | -62.5% | ? | -14.3% | -43.2% | i
CC(=O)c1cn(CCCOc2ccccc2)c2ccccc12 | ? | ? | 6.31µM* | . | -33.5% | ?
CCN(CC)C(=O)c1ccc(NC(=O)Nc2ccccc2F)cc1 | -10.6% | 11.2µM* | ? | . | 2.7% | ?
Cc1c(O)c(O)cc2c1CC=C1[C@]3(C)CC[C@]4(C)CC[C@@](C)(C(=O)O)CC4[C@]3(C)CC[C@]12C (stereo partly drawn) | . | ? | 12.6µM* | . | . | .
O=C(c1ccc(C(F)(F)F)cc1)C1CCCN(C2CCSCC2)C1 (stereo not drawn) | -0.5% | -1.0% | -4.2% | -3.7% | -6.5% | i
Fc1ccc(CCNCc2ccc(Cl)c(Cl)c2)cc1 | ? | -21.7% | -0.7% | ? | 12.6µM* | ?
CCOC(=O)[C@]12Cc3cc(OC)ccc3[C@H]1N(C(C)C)C(=O)c1cc(OC)ccc12 | . | . | . | ? | . | 14.1µM*
CCCCn1c(N)c(N(CCOC)C(=O)CCCn2c(=O)oc3ccccc32)c(=O)[nH]c1=O | -8.1% | . | . | -10.5% | -18.4% | i
Cc1cccc(Cn2c(=O)n(Cc3ccc(C(=O)NC4CCN(Cc5ccccc5)CC4)cc3)c(=O)c3ccccc32)c1 | ? | . | . | -1.7% | -15.0% | i
NCCCP(=O)(O)CC1CCCCC1 | . | 10.1% | -25.0% | . | . | .
COc1ccc(CN2Cc3cnnn3-c3ccccc3C2C#N)cc1 (stereo not drawn) | ? | . | . | ? | 11.2µM* | .
CC(C)(C)P(=O)(NCc1ccccc1)c1ccccc1 (stereo not drawn) | 14.0% | -10.2% | -4.0% | 1.9%[11.3 µM] | -2.0% | i
CC#C[C@]1(O)CC[C@H]2[C@@H]3C[C@H](C)C4=CC(=O)CC[C@]4(C)[C@H]3CC[C@@]21C | . | . | . | -26.6% | . | i
CC(C)(C)[C@]1(O)C[C@@H]2OC(=O)C[C@@]23C(=O)O[C@@H]2OC(=O)[C@H](O)C213 (stereo partly drawn) | . | . | . | 3.5% | . | .
C[C@]12CC[C@H]3[C@@H](CCC4=CC(=O)CC[C@@]43C)[C@H]1CC[C@H]2O | . | . | . | -1.1% | . | .

Source: PubChem BioAssay (National Center for Advancing Translational Sciences (NCATS))
